Reference: PubChem BioAssay AID1259400 (National Center for Advancing Translational Sciences (NCATS), 2018)
In all, about 350,000 compounds went through this assay and about 2,100 (0.6%) were called active. Roughly 1% stayed inconclusive and do not appear here. The list comes from a sample in which actives are over-represented; it also holds similar structures and randomly drawn compounds. Values without a mark were called inactive.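 How the source made its calls: active means activity change of -60% or lower, but not beyond a set lower limit; inconclusive means change between -60% and -40%, or beyond the set limit; inactive means change above -40%.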

Each compound was assayed against Relaxin receptor 1 (Homo sapiens) (UniProt Q9HBX9) (assay: qHTS Assay for Antagonists of the Relaxin Receptor RXFP1). Conditions: HEK293-RXFP1, relaxin-stimulated cAMP HTRF, 30 min; at 57.5 µM; stronger effect = lower value.
On the % scale 0 is the no-effect control and ±100 the full control effect.

Sequence of Relaxin receptor 1 (Homo sapiens) (Q9HBX9 whole entry, looked up): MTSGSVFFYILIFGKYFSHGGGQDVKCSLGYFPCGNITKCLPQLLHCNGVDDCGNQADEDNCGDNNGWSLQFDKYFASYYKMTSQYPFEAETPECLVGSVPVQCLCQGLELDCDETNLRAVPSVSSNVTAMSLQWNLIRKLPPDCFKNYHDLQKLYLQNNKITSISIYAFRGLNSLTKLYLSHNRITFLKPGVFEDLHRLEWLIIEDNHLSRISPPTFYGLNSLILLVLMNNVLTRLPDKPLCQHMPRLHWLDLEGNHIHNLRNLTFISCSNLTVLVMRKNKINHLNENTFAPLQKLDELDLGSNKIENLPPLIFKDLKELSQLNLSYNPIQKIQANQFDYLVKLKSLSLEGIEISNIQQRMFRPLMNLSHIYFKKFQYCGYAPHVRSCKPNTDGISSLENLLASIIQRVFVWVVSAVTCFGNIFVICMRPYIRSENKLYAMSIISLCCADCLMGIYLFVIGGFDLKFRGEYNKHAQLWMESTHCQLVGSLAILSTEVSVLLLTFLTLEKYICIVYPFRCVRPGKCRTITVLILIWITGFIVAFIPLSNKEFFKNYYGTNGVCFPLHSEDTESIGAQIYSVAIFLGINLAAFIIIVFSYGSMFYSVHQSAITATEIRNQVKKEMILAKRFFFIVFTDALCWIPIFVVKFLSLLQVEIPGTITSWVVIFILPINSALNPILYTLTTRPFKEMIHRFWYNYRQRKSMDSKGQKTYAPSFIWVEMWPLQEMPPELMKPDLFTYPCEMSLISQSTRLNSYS

SMILES	activity change, negative = inhibition
O=C(COC(=O)c1ccccn1)NNC(=O)c1ccc([N+](=O)[O-])cc1	-74.5% (active)
Cc1ccc(NC(=O)CSc2nc3ccccc3c3nc(CCn4cncc4C)nn23)cc1F	-6.58%
CCOC(=O)c1ccc(NC(=O)C2CC(=O)N(c3ccc(C(C)C)cc3)C2)cc1 (stereo unspecified)	4.6%
CCN1CCN(c2cc(C)c3cc(NC(=O)c4cc(Cl)ccc4OC)ccc3n2)CC1	-19.5%
CSc1ccccc1NC(=O)CCS(=O)(=O)c1nc(-c2cccs2)cc(C(F)(F)F)n1	0.767%
O=C(NNC(=O)C1CCC1)c1ccccc1	-1.83%
O=C(NCCN1CCOCC1)c1ccc2c(c1)N(Cc1cccc(Cl)c1)C(=O)c1ccccc1S2(=O)=O	2.8%
Cc1c(C)n(Cc2ccc(Cl)cc2)c2ccc(C(=O)NCCc3ccc(S(N)(=O)=O)cc3)cc12	-10.3%
Cc1cccc(NC(=O)c2nc(S(=O)(=O)Cc3ccccc3)ncc2Cl)c1	-89.5% (active)
COCCCN1CCC(NC(=O)c2cc(Cl)c(N)c3c2OCC3)CC1	-9.44%
COc1ccc(N2CCN(C(=O)CNC(=O)c3ccc(Br)o3)CC2)cc1	-3.36%
Cc1cc(NC(=O)CSc2nnc(-c3ccc(Cl)s3)o2)no1	-21%
Cc1nnc(N/N=C/C2CC=CCC2)[nH]c1=O (stereo unspecified)	-71.6% (active)
Cc1ccc(CN2CCc3nc(N4CCN(C)CC4)ncc3C2)cc1	-7.68%
Cc1cc(-c2n[nH]c(=S)n2/N=C/C(Br)=C/c2ccccc2)n[nH]1	-5.02%
O=C(Nc1c(C(=O)N2CCN(c3ccc(F)cc3)CC2)oc2ccccc12)c1ccco1	-14.5%
CCOc1cccc2c1N[C@@H](c1ccc(C(=O)O)cc1)[C@H]1CC=C[C@@H]21	-4.8%
O=C(N/N=C/C=C/c1ccco1)c1cccs1	-79.6% (active)
CCCn1c(NCc2ccc(N(CC)CC)cc2)nc2ccccc21	-15%
CCC(=O)Nc1ccc(C)cc1-c1nc2ccccc2n(Cc2ccccc2)c1=O	-2.19%
CCCC(=O)O[C@]1(C(=O)COC(=O)CC)CC[C@@H]2[C@@H]3CCC4=CC(=O)CC[C@]4(C)[C@H]3[C@@H](O)C[C@@]21C	-16.1%
C/C=C/C=N/NC(=O)c1ccncc1	14.4%
O=C(CCN1CCN(C/C=C/c2ccccc2)CC1)Nc1ccccc1Cl	3.3%

SMILES	activity change, negative = inhibition
CC(C)(C)CC(C)(C)NCC(O)COCCOc1ccc(Br)cc1 (stereo unspecified)	-90.2% (active)
S=c1[nH]nc(-c2cc(-c3ccsc3)n[nH]2)n1-c1ccccc1	-4.32%
COC(=O)c1nc(Cl)c(Cl)nc1N	-98.8% (active)
COc1ccc(C)cc1N(C)C(=O)c1c(C)oc2ncnc(N3CCOCC3)c12	-0.158%
Cc1cccc(N2CCN(c3c(CN4CCCC4)c(=O)oc4ccccc34)CC2)c1C	-2.93%
O=C(NNC(=O)c1ccco1)Nc1ccccc1	-5.56%
CC(C)N(C(=O)CSc1nnc(NC2CC2)s1)c1ccccc1	-4.86%
COC(=O)c1c(C)c(C)nc(N)c1C#N	9.32%
Cc1cc(C)c2oc(C(=O)Nc3ccc(S(=O)(=O)N4CCCCCC4)cc3)cc(=O)c2c1	-1.32%
C=C(C)COc1ccc(-c2nc(N)ncc2-c2ccccc2OC)c(O)c1	-62% (active)
COc1ccc(OCC(O)CNCCNc2nccc(C(F)(F)F)n2)cc1 (stereo unspecified)	6.63%
Cc1cccc(C)c1NC(=O)c1ccc(N)cc1	14.2%
CCOC(=O)c1ccc(NC(=O)c2c(NCc3cccs3)sc3c2CCCC3)cc1	-24.5%
COc1ccc(Cl)cc1N(CC(=O)N/N=C/c1ccc(OCC(N)=O)cc1)S(C)(=O)=O	-77.6% (active)
CCN(CC)c1ccc(NS(=O)(=O)c2cc(-c3cc(C)no3)ccc2C)c(C)c1	-32.3%
Cc1cc(C)cc(OC(C)C(=O)Nc2nc3c(s2)CCCC3)c1 (stereo unspecified)	-103% (active)
CC(C)Cn1c(=O)c2ccccc2n2c(CCC(=O)NCc3ccccn3)nnc12	1.58%
Cc1cccc(-n2ncc(C(=O)N3CCN(c4ccc(Cl)cc4)CC3)c2C2CCN(C(=O)OC(C)(C)C)CC2)c1	-19.9%
COc1ccc(-c2csc(Nc3cccc(C)n3)n2)cc1OC	-15.8%
CC(Oc1ccc(Br)cc1)C(=O)NC1CCCCCC1 (stereo unspecified)	-9.73%
Cc1cc(NC(=O)CSCC(=O)NC(C)c2ccccc2)no1 (stereo unspecified)	3.67%
O=C(NCCN1CCOCC1)c1ccc(/C=C2\Sc3ccccc3N(Cc3ccc(F)cc3)C2=O)cc1	-82.1% (active)
CCN1CCN(C(c2ccc(C)cc2)c2c(O)cc(C)n(Cc3ccco3)c2=O)CC1 (stereo unspecified)	-15.2%
